# High-throughput results as filed in PubChem BioAssay.
# MBD2 DNA inh: inhibitors of MBD2 binding to methylated DNA, primary screen, biochemical, TR-FRET, DNA-binding domain, human. MBD2 binding to methylated oligonucleotide. AID 686964, 2013. 370,000 compounds, 0.31% hits. Methyl-CpG-binding domain protein 2 (Homo sapiens), Q9UBB5. inhibition, % at 4.4 µM; in the data active = inhibition above about 13%
# Target sequence (Q9UBB5 whole entry, looked up, the tested form may be a part): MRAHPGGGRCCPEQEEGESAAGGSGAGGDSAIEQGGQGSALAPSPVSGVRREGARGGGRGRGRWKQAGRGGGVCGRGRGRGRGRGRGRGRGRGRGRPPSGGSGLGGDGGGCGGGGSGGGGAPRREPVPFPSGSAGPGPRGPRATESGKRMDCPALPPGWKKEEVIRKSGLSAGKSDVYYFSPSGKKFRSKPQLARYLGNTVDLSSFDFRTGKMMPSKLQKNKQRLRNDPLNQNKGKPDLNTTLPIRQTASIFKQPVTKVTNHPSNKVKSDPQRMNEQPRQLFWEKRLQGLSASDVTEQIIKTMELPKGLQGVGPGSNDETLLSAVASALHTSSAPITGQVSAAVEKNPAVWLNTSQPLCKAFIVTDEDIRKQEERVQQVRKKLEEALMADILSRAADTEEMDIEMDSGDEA
# PLC-gamma1 inh: PLC-gamma1 enzyme inhibitors, primary screen, biochemical, fluorescence, purified enzyme; 370,000 compounds, 0.84% hits; 1-phosphatidylinositol 4,5-bisphosphate phosphodiesterase gamma-1 (Homo sapiens), P19174; inhibition, % at 12.2 µM; AID 720700, 2013; fluorogenic substrate; in the data active = inhibition above about 9.5%
# UHRF1 binding: UHRF1 methylated DNA binding inhibitors, primary screen, counter-screen for MBD2 inhibitor project, biochemical, TR-FRET, human UHRF1, single concentration; AID 687016, 2013; inhibition, % at 4.4 µM; 370,000 compounds, 0.75% hits; E3 ubiquitin-protein ligase UHRF1 (Homo sapiens), Q96T88; UHRF1 binding to methylated oligo;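 note: UHRF1 SRA domain binding a hemimethylated CpG hairpin DNA probe; 0% = median of test compound wells and 100% = reference inhibitor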
# LEDGF integ inh: blockers of LEDGF/p75-dependent integrase strand transfer – biochemical, TR-FRET, high throughput, primary screen. HIV-1 integrase (with human LEDGF/p75). TR-FRET IN-LEDGF/p75 DNA integration, Eu/Cy5. inhibition, % at 3.7 µM. 370,000 compounds, 0.64% hits;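 active = inhibition above the screen-wide mean plus 3 SD, cut at about 13% in these data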;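 note: signal is the Cy5 over europium emission ratio at 671 and 618 nm; 0% = plate median of compound wells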
# PLCb3 inh: human PLC-beta3 inhibitors, primary screen, biochemical, fluorescence; Purified PLC-beta3, fluorogenic substrate; inhibition, % at 12.2 µM; 370,000 compounds, 0.18% hits; in the data active = inhibition above about 11%;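 note: 0% = median of compound wells on plate and 100% = full blocker control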
# UHRF1 ctr MBD2: UHRF1 methylated DNA binding inhibitors, counter-screen for MBD2 inhibitor project, biochemical, TR-FRET, human UHRF1; shares compounds with MBD2 DNA inh; UHRF1 binding to methylated oligonucleotide; inhibition, % at 4.4 µM; 1,000 compounds, 25% hits; AID 720530, 2013;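 note: UHRF1 SRA domain binding a labeled hemimethylated CpG hairpin DNA; 0% = vehicle only and 100% = reference inhibitor with vehicle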
# MBD2 confirm: inhibitors of MBD2 binding to methylated DNA, confirmation, biochemical, TR-FRET, DNA-binding domain, human; shares compounds with MBD2 DNA inh; TR-FRET MBD2-DBD binding to methylated oligonucleotide; inhibition, % at 4.4 µM; 1,000 compounds, 26% hits; in the data active = inhibition above about 14%
# IN multimer up: HIV-1 IN multimer formation enhancers, counter-screen for LEDGF/p75 integration inhibitor project, biochemical, TR-FRET; shares compounds with LEDGF integ inh; TR-FRET HIV-1 integrase multimerization; activation, % at 7.7 µM; 2,000 compounds, 17% hits; in the data active = activation above about 8.9%
# TRFRET interf: TR-FRET optical interference artefacts, confirmation, artefact control for LEDGF/p75-dependent integration inhibitor project, biochemical, HIV-1 IN multimerization; shares compounds with LEDGF integ inh; TR-FRET optical interference counterscreen; inhibition, % at 7.7 µM; 2,000 tested, under 10 active;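 active = inhibition above the mean over all tested compounds plus 3 SD, which no compound reached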;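 note: 0% = integrase with antibodies and DMSO and 100% = antibodies without integrase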
# LEDGF integ conf: inhibitors of HIV-1 IN-LEDGF/p75 DNA integration, confirmation, biochemical, TR-FRET | TR-FRET LEDGF/p75-dependent HIV-1 integration | shares compounds with LEDGF integ inh | inhibition, % at 3.7 µM | 2,000 compounds, 36% hits; in the data active = inhibition above about 14%
# * = called active by the depositor; . = no result shown. Hits are enriched below; roughly 2.3% of the tested compounds scored in any of these assays. Cut-off read from the data, not from the text of the source, unless noted: active = inhibition above about 21%; inactive = the rest.
SMILES,MBD2 DNA inh,PLC-gamma1 inh,UHRF1 binding,LEDGF integ inh,PLCb3 inh,UHRF1 ctr MBD2,MBD2 confirm,others
CC1CCCN(C(=O)CN2C3CCC2CC(O)(c2ccc(F)cc2)C3)C1 (configuration not stated),-2,0,0,4,1,.,.,
C[n+]1c(-c2ccccc2)c2cc(N)ccc2c2ccc(N)cc21,55*,-137,62*,41*,-187,77*,86*,IN multimer up=2;TRFRET interf=-12;LEDGF integ conf=64*
O=C1NC(=O)N(c2ccccc2)C(=O)/C1=C\C=C\c1ccccc1,7,-1,5,0,-15,.,.,
CC[C@@H]1C[C@H]2CC[C@H](O2)[C@H](C)C(=O)O[C@@H](C)C[C@@H]2CC[C@@H](O2)[C@@H](C)C(=O)O[C@H](C)C[C@H]2CC[C@H](O2)[C@H](C)C(=O)O[C@@H](C)C[C@@H]2CC[C@@H](O2)[C@@H](C)C(=O)O1,3,0,-2,-1,5,.,.,
C=CCN1C(=O)NC(=O)/C(=C/c2cccn2C)C1=O,1,-6,-4,-2,-8,.,.,
CC1C2Cc3ccc(O)cc3C1(C)CCN2CC1CC1 (configuration not stated),0,3,0,-1,4,.,.,
CN(C)[C@@H]1C(=O)C(C(N)=O)=C(O)[C@@]2(O)C(=O)C3=C(O)c4c(O)cccc4[C@@](C)(O)C3[C@H](O)C12 (some centres not stated),19*,-12,62*,42*,-33,9,1,IN multimer up=15*;TRFRET interf=-53;LEDGF integ conf=25*
COC(=O)[C@H]1C[C@@]2(C)c3ccccc3N[C@H]2N1,6,1,9,5,4,.,.,
C=CCN1C[C@H](C)N(C(c2ccc(C(=O)N(CC)CC)cc2)c2cccc(OC)c2)CC1C (some centres not stated),-1,-1,-2,1,2,.,.,
CC(=O)N1Cc2cnnn2-c2ccccc2C1(C#N)Cc1ccccc1 (configuration not stated),29*,0,-1,-1,1,7,5,
CC[C@]12CCN(CC3(O)CC3)[C@H](Cc3ccc(O)cc31)C2(C)C,2,-2,-3,0,1,.,.,
O=C(c1ccc(Cl)cc1)C1CCCN(Cc2ccc3ncccc3c2)C1 (configuration not stated),15*,0,25*,-4,-4,8,2,
C#C[C@]1(O)CCC2C3CCC4=C/C(=N/OCC(=O)NC(C)C(=O)NC(CCSC)C(=O)O)CC[C@]4(C)C3CC[C@@]21C (some centres not stated),44*,-3,5,10,-12,4,3,
CCOC(=O)CC[C@@H]1CC[C@]2(CCCN(Cc3ccncc3)C2)O1,-6,-2,1,2,-3,.,.,
COc1cccc2c1C(=O)c1c(O)c3c(c(O)c1C2=O)CC(O)(C(C)=NO)CC3OC1CC(N)C(O)C(C)O1 (configuration not stated),109*,-89,95*,0,-107,100*,109*,
